From PubChem
Most compounds without a hit are left out; they make up all but 2.4% or so of the library.
POLI inh – qHTS for Inhibitors of Polymerase Iota; Potency, µM (series often up to 115 µM), inactives show at the top dose activity, negative = inhibition, usual class: inhibitors; Pol iota fluorescent replication assay, 10 min; DNA polymerase iota (Homo sapiens), Q9UNA4; AID 588590, 2011; actives 1% (n = 390,000)
Target sequence (Q9UNA4 whole entry, looked up): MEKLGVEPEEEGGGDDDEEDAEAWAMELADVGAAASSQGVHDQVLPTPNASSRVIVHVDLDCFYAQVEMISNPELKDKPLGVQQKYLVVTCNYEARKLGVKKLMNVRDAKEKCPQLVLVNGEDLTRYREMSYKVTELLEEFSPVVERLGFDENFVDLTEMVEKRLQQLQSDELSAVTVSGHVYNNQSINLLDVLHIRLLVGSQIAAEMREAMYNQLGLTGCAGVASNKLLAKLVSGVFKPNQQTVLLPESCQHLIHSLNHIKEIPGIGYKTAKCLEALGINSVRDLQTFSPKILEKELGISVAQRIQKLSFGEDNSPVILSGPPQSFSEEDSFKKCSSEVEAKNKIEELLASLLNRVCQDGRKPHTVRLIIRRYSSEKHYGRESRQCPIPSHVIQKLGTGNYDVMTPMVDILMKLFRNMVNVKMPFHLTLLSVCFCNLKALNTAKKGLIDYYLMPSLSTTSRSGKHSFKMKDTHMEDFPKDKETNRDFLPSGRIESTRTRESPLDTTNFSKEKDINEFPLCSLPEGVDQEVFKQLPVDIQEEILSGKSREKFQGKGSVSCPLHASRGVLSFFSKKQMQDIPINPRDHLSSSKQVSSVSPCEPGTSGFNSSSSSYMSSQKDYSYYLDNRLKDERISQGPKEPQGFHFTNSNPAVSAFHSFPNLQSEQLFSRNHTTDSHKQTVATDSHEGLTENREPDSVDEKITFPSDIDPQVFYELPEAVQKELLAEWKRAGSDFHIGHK
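Fluorescent replication assay read twice, at 0 min and 10 min after adding 50 nM (final) substrate. Enzyme (10 nM) and compounds were first incubated 15 min at room temperature; enzyme-free buffer wells were negative controls.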
Pol eta inh-1 – qHTS for Inhibitors of Polymerase Eta; actives 1.2% (n = 390,000); DNA polymerase eta (Homo sapiens), Q9Y253; AID 588591, 2011; recombinant Pol eta, fluorescent DNA replication assay; Potency, µM (series often up to 114 µM), for the others: at the highest dose activity change, negative = inhibition, most hits filed as inhibitors; also: % is scaled to controls: 0 for no effect and ±100 for the full control effect
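Pol eta at 10 nM preincubated with compounds 15 min at room temperature; reaction started with fluorescent substrate (50 nM final) and read kinetically at 0 and 10 min.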
TDP1 block – qHTS Assay for Inhibitors of Tyrosyl-DNA Phosphodiesterase (TDP1); Tyrosyl-DNA phosphodiesterase 1 (Homo sapiens), Q9NUW8; actives 0.28% (n = 350,000); recombinant TDP1, AlphaScreen DNA substrate cleavage; Potency, µM (highest dose often 130 µM), for the others: at the top dose activity change, negative = inhibition, usual class: inhibitors; also: % is scaled to controls: 0 for no effect and ±100 for the full control effect; nearly all actives have a fitted effect of over 40% in size
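AlphaScreen read-out: signal falls as enzyme removes the 3' tyrosine-FITC from a 5'-biotinylated DNA oligo (15 nM, 5 min, RT). Enzyme was E. coli-made recombinant Tdp1 at 1 nM, exposed to compound for 15 min beforehand; beads 10 ug/ml, 10 min.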
FEN1 inh-1 – qHTS Assay for the Inhibitors of Human Flap endonuclease 1 (FEN1); AID 588795, 2011; P39748; Potency, µM (series often up to 114 µM), inactives show top-dose activity change, negative = inhibition, hits mostly inhibitors; Recombinant FEN1 flap cleavage, fluorescence, 15 min; actives 0.35% (n = 390,000); also: % is scaled to controls: 0 for no effect and ±100 for the full control effect; nearly all actives have a fitted effect of over 65% in size
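Recombinant FEN1 (10 nM) was preincubated with pin-transferred compounds for 15 min at room temperature, then flap DNA substrate (50 nM final) was added. Plates were read at 0 and 15 min, and normalized concentration–response data were fitted to a four-parameter Hill equation.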
POLB inh – qHTS Assay for Inhibitors of DNA Polymerase Beta. Pol beta primer extension/strand displacement, fluorescence kinetic. Potency, µM (doses to about 114 µM), without a hit: top-dose activity change, negative = inhibition, actives largely listed as inhibitors. actives 1.3% (n = 340,000). AID 485314, 2010; also: % is scaled to controls: 0 for no effect and ±100 for the full control effect
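Pol beta (10 nM) and compounds were preincubated 15 min at room temperature, then 50 nM substrate (final) started primer extension/strand displacement. Reads were taken at 0 and 10 min; concentration-response data were fitted to a four-parameter Hill equation.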
Pol kappa inh-1 – qHTS for Inhibitors of Polymerase Kappa; actives 0.53% (n = 400,000); DNA polymerase kappa (Homo sapiens), Q9UBT6; purified Pol kappa, fluorescent DNA synthesis assay, 10 min; Potency, µM (highest dose often 107 µM), inactives show top-dose activity, negative = inhibition, hits mostly inhibitors; also: % is scaled to controls: 0 for no effect and ±100 for the full control effect
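50 nM final substrate added after 15 min RT preincubation of 10 nM Pol kappa with compound; fluorescence read at 0 and 10 min.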
PGK validate – qHTS for inhibitors of Phosphogylcerate Kinase: Hit Validation Screen; TbPGK coupled GAPDH assay, Kinase-Glo luminescence; actives 79% (n = 500); Potency, µM (doses to about 57.5 µM), without a hit: at the highest dose activity change, negative = inhibition, usual class: inhibitors; AID 686980, 2013; shares compounds with Pol kappa inh-1; also: % is scaled to controls: 0 for no effect and ±100 for the full control effect; nearly all actives have a fitted effect of over 65% in size
POLI cherry-pick – qHTS for Inhibitors of Polymerase Iota: Confirmatory Assay for Cherry-picked Compounds. Potency, µM, most hits filed as inhibitors. shares compounds with Pol kappa inh-1. actives 77% (n = 1,500). Pol iota primer extension, TAMRA/BHQ fluorescence
Pol kappa inh-2 – qHTS for Inhibitors of Polymerase Kappa: Confirmatory Assay for Cherry-picked Compounds. shares compounds with Pol eta inh-1. purified Pol-kappa, fluorescent strand-displacement substrate. Potency, µM, hits mostly inhibitors. actives 76% (n = 920). AID 720501, 2013
Pol eta inh-2 – qHTS for Inhibitors of Polymerase Eta: Confirmatory Assay for Cherry-picked Compounds | shares compounds with Pol eta inh-1 | Pol eta primer extension, TAMRA/BHQ fluorescence, 10 min | Potency, µM, most hits filed as inhibitors | actives 64% (n = 2,600) | AID 720502, 2013
FEN1 inh-2 – qHTS Assay for the Inhibitors of FEN1: Confirmatory Assay for Cherry-picked Compounds | shares compounds with FEN1 inh-1 | FEN1 flap cleavage, TAMRA/BHQ2 fluorogenic DNA substrate | Potency, µM, actives largely listed as inhibitors | actives 79% (n = 880) | AID 720498, 2013; also: nearly all actives have a fitted effect of over 60% in size
* hit, by the source's call; ? = inconclusive; · = no result shown; ! = not confirmed by another sample; [ ] = remark or other dose. Calls follow the shape of the dose curve; as a rule, active = well fitted curve in the direction sought with a large enough effect; inconclusive = small, poorly fitted or top-dose-only effect, or another doubt; inactive = no such curve, though single readings can be large; an effect the other way counts as inactive or inconclusive. Potency is read from the fitted curve at half-maximal effect.

SMILES	POLI inh	Pol eta inh-1	TDP1 block	FEN1 inh-1	POLB inh	Pol kappa inh-1	POLI cherry-pick	Pol kappa inh-2	Pol eta inh-2	FEN1 inh-2	others
COc1cc2nc(N3CCCN(C)CC3)nc(N3CCN(C)CC3)c2cc1OC	?	·	·	-4%	·	-23%	·	·	·	·
O=C(O)c1ccc2nc(-c3cc4cccc(O)c4oc3=O)[nH]c2c1	?	·	·	28µM*	8.9µM*	?	24*	27*	21*	43*
COC(=O)c1cc(O)cc(OC)c1Oc1cc(C)cc(O)c1C(=O)O	13µM*	3.5µM*	·	50µM*	3.2µM*	11µM*	13*	·	12*	76*	PGK validate=1µM*
NC[C@H](O)c1ccc(O)c(O)c1	4µM*!	-4%	2.2µM*!	-12%	-3%[57.1 µM]	0.71µM*!	1.5*	·	1.9*	34*
CCCCC1=CC2=C(OC(C)=O)C(=O)C(C)(OC(=O)c3ccco3)C(=O)C2=CO1 (stereo not given)	·	·	-4%	·	·	·	·	·	·	·
O=C(CSc1nnc(-c2cccc(S(=O)(=O)N3CCCC3)c2)n1-c1ccccc1)Nc1ccc(C(=O)O)cc1	?	35µM*	79µM*	?	32µM*	?	42*	·	43*	76*
Cn1c(=O)n(-c2ccc(C(C)(C)C#N)cc2)c2c3cc(-c4cnc5ccccc5c4)ccc3ncc21	18%[229 µM]	·	·	-2%[229 µM]	·	-13%[229 µM]	·	·	·	·
COc1ccc(B(O)O)c(CN2CCN(C(=O)OC(C)(C)C)CC2)c1	?	-6%	·	-10%	·	-26%	·	·	·	·	PGK validate=?
O=C1/C(=C\c2c(NCCOCCO)nc3ccccn3c2=O)SC(=S)N1Cc1ccco1	?	79µM*	·	?	18µM*	?	?	·	·	85*
CN(CCC#N)C(=O)COC(=O)c1c2c(nc3ccccc13)/C(=C\c1ccco1)CC2	4µM*	11µM*	·	50µM*	·	22µM*	17*	·	34*	67*
CC1=NN(c2ccccc2)C(=O)/C1=C/C=C/c1ccc(N(C)C)cc1	-4%	-3%	12%	-2%	1%	14%	·	·	·	·
O=C(O)c1cccc(-n2cccc2/C=C/[N+](=O)[O-])c1	?	2.8µM*	·	?	3.5µM*	14µM*	15*	·	5.4*	43*	PGK validate=21µM*
